# High-throughput results deposited in PubChem by National Center for Advancing Translational Sciences (NCATS).
# Sampled rows, rich in hits. Any-hit rate of the full collection: about 7.8%.
# LASV entry inh: inhibitors of Lassa virus binding or cell entry; Lassa virus pseudotype entry inhibition, cell reporter; Potency, µM (series often up to 37.9 µM), for inactives: at the top dose activity change, negative = inhibition, hits mostly inhibitors; actives 1.2% (n = 300,000); AID 540256; calls by dose curve; tested in HEK293 cells; further: potency means the concentration at half of the fitted maximal effect; nearly all actives have a fitted effect of over 50% in size
# MARV entry inh: inhibitors of Marburg virus binding or cell entry; Marburg virus pseudotyped entry inhibition, cell reporter; Potency, µM (series often up to 37.8 µM), without a hit: at the top dose activity change, negative = inhibition, most hits filed as inhibitors; actives 1.8% (n = 300,000); AID 540276; calls by dose curve; tested in HEK293 cells; further: potency means the concentration at half of the fitted maximal effect
# VACV Venus inh: vaccinia inhibition (Venus reporter). actives 0.46% (n = 330,000). Potency, µM (highest dose often 36.5 µM), inactives show top-dose activity change, negative = inhibition, actives largely listed as inhibitors. Vaccinia virus Venus reporter expression, fluorescence; calls by dose curve; tested in A549 cells; further: potency means the concentration at half of the fitted maximal effect; nearly all actives have a fitted effect of over 30% in size
# HCMV antiviral: human cytomegalovirus inhibition. HFF cells, HCMV-luciferase reporter, 72 h; active compounds read low. activity change, negative = inhibition, % at 57.5 µM. actives 4.5% (n = 410,000). AID 1259415; in the data active means activity change below about -60%; inconclusive means no clear call, values can overlap the other calls; inactive means above about -39%
#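 Inhibition of viral replication was scored as loss of reporter luminescence in HFFs infected with HCMV-luciferase (MOI 1 PFU/cell) for 72 h; compounds tested at 2 doses, normalized to buffer and Salinomycin controls.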
# HCV inhibitor: HCV inhibition | Huh7.5.1 HCVcc-Cre infection, luciferase reporter, 44 h | Potency, µM (highest dose often 41.8 µM), inactives show top-dose activity change, negative = inhibition, most hits filed as inhibitors | actives 3.4% (n = 340,000); active means well fitted inhibition curve with a large enough effect; inconclusive means small, poorly fitted or top-dose-only effect, or another doubt; inactive means no such curve, though single readings can be large or run the other way; further: potency means the concentration at half of the fitted maximal effect
#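 Infectious HCVcc-Cre (~0.5 moi) was added to cells just after compound, with cells seeded 4 h earlier at 1,000 per well. Luciferase activity after 44 h culture reported infection; substrate was incubated 15 min at room temperature before reading.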
# VACV mCherry inh: vaccinia inhibition (mCherry reporter); actives 0.63% (n = 310,000); Potency, µM (titrated, usually from 36.5 µM), for the others: at the highest dose activity change, negative = inhibition, usual class: inhibitors; Vaccinia virus mCherry reporter infection, fluorescence; calls by dose curve; tested in A549 cells; further: potency means the concentration at half of the fitted maximal effect; nearly all actives have a fitted effect of over 35% in size
# * hit, by the source's call; i = inactive; u = inconclusive; x = no result shown; [ ] = remark or other dose. On the % scale 0 is the no-effect control and ±100 the full control effect.
SMILES,LASV entry inh,MARV entry inh,VACV Venus inh,HCMV antiviral,HCV inhibitor,VACV mCherry inh
Cc1cc(N2CCCCC2)nc2ccc(NC(=O)c3cccc(F)c3)cc12,u,u,-13%,-80*,x,-13%
COc1ccc(-c2cn(CCC(=O)O)c(=O)cn2)cc1,x,x,x,-13,x,x
Cc1ccc(S(=O)(=O)N(C(=O)c2ccncc2)c2ccc(OC(=O)c3ccncc3)cc2)cc1,-18%,-33%,-19%,-68*,4%,i
Oc1ccc2ccccc2c1-c1sc(Nc2ccccc2)n[n+]1-c1ccc(F)cc1,x,x,93%,8,-8%,-8%
O=C(NCc1ccc2c(c1)OCO2)c1ccc(CS(=O)Cc2ccc(Cl)cc2)o1 (centres undefined),u,0%[46.1 µM],-9%,-30,11µM*,-17%
CCOC(=O)CNC(=O)C(CO)NC(=O)OCc1ccccc1 (centres undefined),2%,19%,-13%,-100*,11%,i
CCOC(=O)CCn1cnc2onc(-c3cc(OC)ccc3Cl)c2c1=O,-9%[46.1 µM],-1%[46.1 µM],-3%,4,x,-5%
CC(=O)NC(c1ccc(C)cc1)c1cc(Cl)c2cccnc2c1O (centres undefined),u,2.8µM*,u,-102*,5.6µM*,u
CN1CCCN(C(c2ccccc2)c2ccc(Cl)cc2)CC1 (centres undefined),13µM*,u,u,u,1.3µM*,u
COc1cc2c(cc1NC(=O)CSc1nnc(Cc3cccs3)n1C)oc1ccccc12,4%,-30%,-28%,22,10µM*,x
CCOC(=O)c1c(NC(=O)CSc2cn(CCNC(=O)c3ccccc3OC)c3ccccc23)sc2c1CCC2,u,13µM*,-13%,-6,x,-20%
O=C1OCc2ccc(NC(=O)c3ccccc3C(=O)O)cc21,x,x,x,11,2%,x
CCOC(=O)c1ccc(NC(=O)c2nccnc2C(=O)O)cc1,x,x,-10%,-75*,10%,i
C=CCn1c(CCC(O)COCCCCC)n[nH]c1=S (centres undefined),6%,16%,-11%,-97*,2%,-20%
Cc1cc(C)cc(N2C(=O)NC(=O)/C(=C\C=C\c3ccco3)C2=O)c1,u,u,22%,-99*,u,-4%
O=C(Cn1c(=O)c2cccn2c2ccccc21)Nc1cc(F)ccc1F,u,x,10%,4,11µM*,4%
CCOc1ccc(N(CC(=O)Nc2cccc(OC)c2)S(=O)(=O)c2c(C)noc2C)cc1,x,3%,-12%,-62*,u,i
O=C(CC1Sc2ccccc2NC1=O)NCc1ccccc1 (centres undefined),-22%[46.1 µM],0%[46.1 µM],-4%,u,11%,i
Cc1cccc2sc(NNC(=O)c3ccc(S(=O)(=O)N4CCc5ccccc5C4)cc3)nc12,u,u,u,-105*,u,u
CC(C)n1cnc2c(NCc3ccccc3)cc(N[C@H](C)CO)cc21,x,x,14µM*,x,u,u
CCCc1c(-c2cccc(F)c2)ncn1CCc1ccccc1OC,x,x,-21%,-74*,x,-17%
CC1CN(CC(O)COC2CCC(C(C)(C)C)CC2)CC(C)O1 (centres undefined),26%[46.1 µM],u,-16%,-38,-7%,-11%
O=C(COc1ccccc1)NC1CCS(=O)(=O)C1 (centres undefined),7%,0%,x,2,11%,x
CCc1ccc2c(c1)NC(c1cccs1)=NC(c1ccc(F)cc1)=N2,u,19%[46.1 µM],-5%,44,x,-7%
O=C(Nc1ccccc1)c1cc2ccc3ccccc3c2s1,11%,u,-12%[7.34 µM],152,11µM*,-22%[7.34 µM]
SMILES,LASV entry inh,MARV entry inh,VACV Venus inh,HCMV antiviral,HCV inhibitor,VACV mCherry inh
CNC[C@@H](Cc1ccccc1)NC[C@@H](CC1CCCCC1)NCCCc1ccccc1,x,x,u,-101*,u,u
CCCNS(=O)(=O)c1cc(-c2nn3c(C)nnc3c3ccccc23)ccc1C,u,u,-8%,-19,x,2%
O=[N+]([O-])c1ccc(S(=O)(=O)CC2CSc3nc4ccccc4n32)cc1 (centres undefined),u,u,-17%,-79*,u,-15%
CC(C(=O)N1CCCCC1)N1CCN(S(=O)(=O)c2ccc(Cl)cc2)CC1 (centres undefined),x,x,x,1,13%,x
CC(=NNC(=S)Nc1ccccc1)c1ccccn1,x,x,u,-98*,x,u
CCN1C(=O)C(=O)c2cc(C)ccc21,x,x,6%,13,-8%,-3%
Cc1ccc(-n2ncc3c(N4CCN(Cc5ccccc5)CC4)ncnc32)cc1C,u,x,-6%,u,x,-5%
COc1ccc(CNC(=O)COCc2cc(-c3cccs3)on2)cc1,u,x,-6%,-6,x,-18%
O=[N+]([O-])c1ccc(S(=O)(=O)N(CC(O)CN2CCCCC2)c2ccccc2)cc1 (centres undefined),x,5%[46.1 µM],-1%,-9,u,-1%
Cc1c2cnn(CC(=O)NCCN3CCOCC3)c(=O)c2c(C)n1Cc1ccc(F)cc1,x,x,-4%,-72*,12%,i
COc1ccc2[nH]c(C)c(CCN(Cc3cccs3)C(=S)Nc3ccccc3)c2c1,x,0%,u,u,u,-22%
CCCCN1C[C@H](CO)Oc2cccc(F)c2S1(=O)=O,u,x,-8%,9,0.56µM*,i
O=Cc1c(-c2ccc(F)cc2)nc2ccccn12,12%,10%[46.1 µM],-7%,13,14%,-8%
COc1ccc(NC(=O)c2ccccc2SC)cc1,-8%[46.1 µM],22%[46.1 µM],-13%,-26,19%,i
CC(=O)N1CC(C)Sc2ccc(S(=O)(=O)NCCc3ccc(C)cc3)cc21 (centres undefined),x,x,x,u,11µM*,x
O=C(NCCc1ccc(Cl)cc1)c1cccn1-c1nnc(N2CCCCC2)s1,-19%[46.1 µM],x,-11%,0,x,-16%
O=C(Nc1cccc2cccnc12)c1cccc2ccccc12,-24%[46.1 µM],u,-1%,u,u,-3%
COc1cccc(OCCCN2CCN(S(=O)(=O)c3ccc(NC(C)=O)cc3)CC2)c1,8.2µM*,6.5µM*,x,-81*,13µM*,x
